In the library only some 3.9% were active in any assay of this set; here they are far more common.
ALR H2O2 inh – blocks human ALR sulfhydryl oxidase activity. P55789. purified ALR, DTT oxidation, H2O2 HRP-luminol luminescence. inhibition, % (test concentration not listed). 3.8% of 290,000 active;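 active means mean replicate inhibition above about 79%, with every replicate also reaching it, limit read from the data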
CASP6 VEID inh – caspase-6 (human) enzyme inhibition; 0.53% of 350,000 active; inhibition, % at 12.5 µM; P55212; AID 686996; purified caspase-6, Z-VEID-R110 cleavage fluorescence;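 active means mean inhibition across replicates at least about 35%, with every replicate also reaching that limit, limit read from the data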;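 further: 0% = median of neutral control wells and 100% = no fluorescence left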
SUMO Mot1 rescue – blocks SUMOylation pathway, rescuing yeast Mot1-301 growth; S. cerevisiae Mot1-301 growth rescue, ATP luminescence, 38.5C; percent above DMSO median, 100 means doubled; growth rescue, % at 18.8 µM; 1% of 320,000 active;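 active means every valid replicate shows activation above 250% relative to neutral control wells; inactive means the rest, any valid replicate at or below 250%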;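 further: OY570 slx delta 5 strain wells were the positive control but not used for scaling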
NSD2 inh – inhibitors of human histone methyltransferase NSD2 | O96028 | NSD2 peptide methylation, AlphaScreen, 120 min | inhibition, % at 12.5 µM | 0.54% of 310,000 active; in the data active means inhibition above about 50%
CDK5 p35 inh – blocks human CDK5/p35 kinase activity; Q00535+Q15078; Recombinant CDK5/p35, ADP-Glo luminescence, 60 min; inhibition, % at 10 µM; 0.01% of 330,000 active; AID 488839;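 active means highest replicate inhibition of at least 50% and at least 75% of replicates reaching 50%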;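 further: plate controls were DMSO neutral control for no effect and GW8510 at 10 µM for full effect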
Glyco luc inh – blocks N-linked glycosylation in D54 reporter cells. D54 ERlucT glycosylation luciferase reporter, 24 h; percent of 100 nM tunicamycin response. AID 588692. reporter increase, % at 12.5 µM. 0.23% of 360,000 active;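 active means mean luciferase reporter signal, scaled so untreated is 0 and the glycosylation-blocking control 100, at or above a set limit in every replicate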;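 further: luciferase carries N-glycosylation sites so blocking glycosylation raises the light; 0% = median of neutral control wells and 100% = median of 100 nM tunicamycin wells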
Yeast Mot1 SUMO – SUMO pathway inhibitors in yeast Mot1-301 growth | growth activity, percent, % at 42 µM | 2,300 tested, under 10 active | S. cerevisiae Mot1-301 galactose growth, ATP luminescence, 24 h; -100 = growth of slx-deleted rescue strain | shares compounds with SUMO Mot1 rescue;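 active means Signal drops as the depositor expects, and the fitted half-maximal dose is no more than ten times the top valid tested dose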;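 further: more negative values mean stronger growth rescue toward the control strain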
Active calls of the source: *; u = inconclusive; x = no result given; + = active, no number; [ ] = another dose, or the depositor's remark.

SMILES	ALR H2O2 inh	CASP6 VEID inh	SUMO Mot1 rescue	NSD2 inh	CDK5 p35 inh	Glyco luc inh	Yeast Mot1 SUMO
CC1(OC(=O)CCc2ccccc2)C(=O)C=C2C=C(c3ccc(C#N)cc3)N(CC3CC3)C=C2C1=O (configuration not stated)	-9.4	8.6	588.6*	x	1.3	1.9	0.2
O=C(NCCN1CCOCC1)Nc1ccc(Cl)cc1Cl	-0.3	x	901.4*	-1.7	-0.3	0.5	0.9
COc1ccc(Nc2nc(CN3CCOCC3)nc3sc4c(c23)CCC(C)C4)cc1OC (configuration not stated)	-10.5	x	-11.2	x	x	x	x
Cc1ccc(C)c(OCC(=O)O/N=C(\N)c2ccccn2)c1	5.2	x	42.5	-4.4	0.6	-6.3	x
CCCNc1nc2c(c(=O)[nH]c(=O)n2C)n1CCOc1ccccc1	x	5.6	264.7	-2.6	-0.7	4.0	x
COc1cc([C@@H]2CC=C(C(=O)O)[C@H](c3ccccc3F)N2S(=O)(=O)c2ccc(C)cc2)cc(OC)c1OC	3.0	0.6	662.1*	x	-0.4	1.1	-0.7
COc1ccc(C(=O)Nn2c(SCC(=O)NCc3ccccc3)nc3ccccc3c2=O)cc1	-2.5	x	+	-2.1	-0.5	-20.0	0.0
Cc1cc(C(=O)COc2cccc3cccnc23)c(C)n1C	-24.8	x	597.9*	14.7	-0.5	-1.4	0.0
S=c1[nH]nc(-c2cc(-c3ccccn3)nc3ccccc23)o1	18.8	-0.2	13.0	-7.3	-0.9	0.6	x
CCn1cnc2cc(NCc3ccccc3Cl)ccc21	45.5	3.2	4.5	13.0	-0.2	-1.3	x
Cc1n[nH]c(=O)nc1NCc1ccc(Cl)cc1	-20.7	x	627.4*	-2.0	-0.1	-0.5	0.0
CC(C)c1ccc(-c2cc(C(=O)N3CCOCC3)c3cc(Br)ccc3n2)cc1	-0.5	4.0	614.2*	6.6	-6.3	-2.4	0.0
CC(=O)Nc1ccc(-c2csc(NC(=O)c3ccc(C)o3)n2)cc1	11.4	6.5	1.7	2.4	-0.8	1.5	x
COc1ccc2[nH]cc(CCNC(=S)NC3CCCC3)c2c1	33.5	2.7	19.4	1.7	0.4	0.9	x
CC1=C(C#N)S(=O)(=O)C(C#N)C(c2ccccc2)C1 (configuration not stated)	52.4	-1.2	501.7*	-0.8	x	1.8	-0.7
Fc1cccc(Nc2c3c(nc4ccccc24)CCC3)c1	1.6	-1.0	-2.5	-1.6	-0.6	3.7	x
CCCNC(=O)N1C[C@@H](C)[C@H](OC)CN(C)C(=O)c2cc(NS(C)(=O)=O)ccc2OC[C@@H]1C	x	2.3	x	x	x	x	x
CN1c2ccc(C#Cc3cccnc3)cc2[C@H]2[C@H](CCN2C(=O)Nc2cc(F)ccc2F)[C@@H]1CO	x	-1.2	x	x	x	x	x
COc1ccc(C(=O)O/N=C(\N)c2ccccc2)cc1OC	-13.1	-1.9	379.8*	-1.9	-0.8	1.0	-0.3
CCCNC(=O)N1[C@H](C#N)[C@H](c2ccc(-c3cccc(OC)c3)cc2)[C@@H]1CO	x	-2.2	x	x	x	x	x
COC(=O)c1ccc(CSc2nnnn2-c2ccccc2)o1	1.5	x	+	-3.2	-0.8	-1.5	1.1
Cc1cccc(N(Cc2ccccc2)C(=O)CSC(C)C(=O)Nc2cc(C)on2)c1 (configuration not stated)	5.3	0.8	554.5*	7.5	-0.2	-10.1	0.0
O=C(CSc1nc2ccc(Nc3nc(N4CCOCC4)nc(N4CCOCC4)n3)cc2s1)N1CCOCC1	u	x	382.3*	-0.1	-2.5	0.4	0.3
CCCNC(=O)N1C[C@@H](C)[C@@H](OC)CN(C)C(=O)c2cc(NS(=O)(=O)CC(F)(F)F)ccc2OC[C@H]1C	x	1.6	x	x	x	x	x
Cc1nn(C)cc1CNC(=O)C1CCC(=O)N(Cc2cccc(C(F)(F)F)c2)C1 (configuration not stated)	-2.8	1.8	374.7*	1.3	0.0	x	-0.1
SMILES	ALR H2O2 inh	CASP6 VEID inh	SUMO Mot1 rescue	NSD2 inh	CDK5 p35 inh	Glyco luc inh	Yeast Mot1 SUMO
C[C@@H]1CN([C@H](C)CO)C(=O)c2cccc(NC(=O)C3CCCCC3)c2O[C@H]1CN(C)S(=O)(=O)c1cccs1	x	1.5	x	x	x	x	x
Cc1ccc(NC(=O)/C=N/OCC(=O)NCc2ccccc2Cl)cc1	-12.4	-2.8	464.4*	0.9	1.9	-2.5	0.2
COc1ccc(OCCn2cc(/C(N)=N/O)c3ccccc32)cc1	x	1.1	95.2	3.0	0.9	0.9	x
C[C@@H]1CN([C@@H](C)CO)C(=O)c2cc(C#CC3CC3)cnc2O[C@H]1CN(C)C(=O)Nc1ccccc1	x	-0.2	x	x	x	x	x
CCOc1ccc(NC(=O)CSc2nnc(Cc3csc(C)n3)o2)cc1	-3.3	1.8	777.2*	-2.4	0.4	2.4	0.3
Nc1c(C(=O)NCC2CCCO2)c2nc3ccccc3nc2n1-c1ccccc1 (configuration not stated)	26.5	x	8.2	-19.2	-0.9	-8.3	x
c1ccc(-c2nc(NCc3ccco3)c3ccccc3n2)nc1	6.4	x	504.9*	10.9	-2.3	-6.6	-0.1
CC12CCC(=O)N1C(C(=O)Nc1ccccc1F)CS2 (configuration not stated)	-5.5	-6.7	792.6*	-1.9	0.1	0.0	0.5
O=C(NCCCn1ccnc1)/C(=C/c1ccc(Cl)cc1)NC(=O)c1ccccc1	-4.0	-25.5	-9.9	0.6	-2.8	4.6	x
c1ccc(N2CCN(C3CCSC3)CC2)cc1 (configuration not stated)	71.8	-1.5	817.3*	0.3	6.8	2.6	0.5
CC(=O)c1ccc(Nc2cc(C)nc3ccccc23)cc1	-6.7	-6.1	573.5*	8.0	-2.1	16.6	0.5
COCC(=O)N1C[C@@H]2[C@H](c3ccccc31)[C@H](CO)N2C(=O)NC(C)C	x	0.2	x	x	x	x	x
Fc1ccc(-c2nnc3ccc(N4CCCC4)nn23)cc1	-9.5	3.4	775.1*	x	-2.7	-1.0	-0.7
Cc1cccn2c(=O)c3cc(C(=O)NCCc4ccccc4)sc3nc12	11.9	5.5	797.9*	-5.6	-0.6	1.2	0.4
CCc1c(C)c(C#N)c2nc3ccccc3n2c1NCCN(C)C	11.3	x	-10.2	-0.6	-2.1	-2.1	x
CCOC(=O)c1c(/N=C/C2C(=O)CCCC2=O)sc2c1CCCC2	u	6.0	467.1*	-0.2	-1.2	-0.3	-0.3
CCCOc1ccccc1C1NC(=O)NC(C)=C1C(=O)OCc1ccccc1 (configuration not stated)	-1.4	x	735.0*	1.0	0.8	-3.0	-0.3
C[C@@H]1CN([C@@H](C)CO)C(=O)Cc2cc(NC(=O)Nc3cccc4ccccc34)ccc2O[C@H]1CN(C)Cc1ccc(C(=O)O)cc1	x	3.2	x	x	x	x	x
C/C(=N/Nc1ccc(F)cc1)c1ccc(Cl)s1	x	0.6	384.4*	0.9	-0.3	-0.3	0.0
CCCNC(=O)N(C)C[C@H]1Oc2cc(-c3ccncc3)ccc2S(=O)(=O)N([C@@H](C)CO)C[C@@H]1C	x	-3.9	x	x	x	x	x

Compound activity from PubChem BioAssay.
